tim10-1 inh: tim10-1 yeast growth inhibition; S. cerevisiae tim10-1 ts strain growth, BacTiter-Glo, 24 h; inhibition, % at 20 µM; 330,000 tested, 2.2% active; AID 463190;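 active means inhibition of at least 40%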;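 further: mutant grown at 25 °C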
PfHsp90 yeast 2: growth inhibition of yeast expressing Plasmodium Hsp90; S. cerevisiae expressing PfHsp90, BacTiter-Glo ATP, 48 h; yeast lacking PDR1 and PDR3 efflux regulators; inhibition, % at 9.4 µM; 310,000 tested, 0.32% active;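 active means every replicate shows inhibition above about 80%, whatever the replicate mean, limit read from the data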
SKKanGAS inh: SKKanGAS growth inhibition. AID 1662. inhibition, % at 7.5 µM. S. pyogenes SKKanGAS, kanamycin growth, BacTiter-Glo, 6 h. 300,000 tested, 1.3% active;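 active means mean replicate score, as percent of positive control median, at least 50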;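 further: strain carries kanamycin resistance gene driven by streptokinase promoter and grows in 40 µg/ml kanamycin; loss of luminescence reflects streptokinase promoter inhibition or plain growth inhibition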
TIM10 inh: growth inhibitors of TIM10 yeast strain | AID 463195 | S. cerevisiae TIM10 strain growth, BacTiter-Glo luminescence, 24 h | inhibition, % at 10 µM | 330,000 tested, 1.4% active;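 active means inhibition of 40% or more at the single tested concentration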;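 further: wild-type TIM10 isogenic control strain grown at permissive 25 °C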
tim23-1 inh: inhibits growth of tim23-1 mutant yeast | S. cerevisiae tim23-1 growth, BacTiter-Glo luminescence, 24 h | inhibition, % at 20 µM | AID 463212 | 330,000 tested, 1.3% active;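 active means growth inhibition of the mutant yeast at or above 50%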;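 further: temperature-sensitive mutant grown at 25 °C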
EBI2 antag: EBI2 (human) antagonism; P32249; EBI2 beta-arrestin recruitment, luminescence, 7a,25-OHC stimulated; inhibition, % at 5 µM; 360,000 tested, 0.81% active; in the data active means inhibition above about 38%;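 further: enzyme fragment complementation signal reports receptor beta-arrestin coupling in cells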
Target sequence (P32249 whole entry, looked up, the tested form may be a part): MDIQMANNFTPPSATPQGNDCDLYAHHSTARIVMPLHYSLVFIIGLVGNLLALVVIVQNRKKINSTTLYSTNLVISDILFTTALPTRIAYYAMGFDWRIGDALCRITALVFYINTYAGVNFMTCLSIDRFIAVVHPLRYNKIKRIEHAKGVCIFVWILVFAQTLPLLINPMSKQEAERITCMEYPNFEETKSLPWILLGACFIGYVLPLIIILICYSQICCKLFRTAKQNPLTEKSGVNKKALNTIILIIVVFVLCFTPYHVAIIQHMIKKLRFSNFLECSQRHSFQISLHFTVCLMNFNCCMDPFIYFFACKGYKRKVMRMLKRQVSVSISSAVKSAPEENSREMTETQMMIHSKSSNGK
TIM10 conf: TIM10 yeast growth inhibition, confirmed. shares compounds with TIM10 inh. S. cerevisiae tim10 strain growth, BacTiter-Glo luminescence, 24 h. inhibition, % at 10 µM. 4,600 tested, 63% active. AID 463215;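 active means inhibition of yeast growth at or above a set limit in either of two replicates at 10 µM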; further: this counterscreen used the strain with wild-type TIM10
Numbers stand for hits. Sampled rows, rich in hits. Any-hit rate of the full collection: about 4.7%.

What do the screens show for `Cc1ccc2ccc(C3C(=O)c4ccccc4C3=O)nc2c1`?
tim10-1 inh: inactive; PfHsp90 yeast 2: inactive; SKKanGAS inh: inactive; TIM10 inh: 61; tim23-1 inh: inactive; EBI2 antag: inactive; TIM10 conf: 66

How did CC1=Nc2ccccc2/C1=C/c1nc(-c2ccc(C)s2)oc1O do in these assays?
tim10-1 inh: inactive; PfHsp90 yeast 2: inactive; SKKanGAS inh: inactive; TIM10 inh: inactive; tim23-1 inh: inactive; EBI2 antag: inactive

How did CC(C)(C)OC(=O)C[C@@H]1C/C=C\C[C@H](CC(=O)NCCO)C(=O)N[C@@H](Cc2ccccc2)COC1=O do in these assays?
tim10-1 inh: inactive; PfHsp90 yeast 2: inactive; TIM10 inh: inactive; tim23-1 inh: inactive; EBI2 antag: inactive

What do the screens show for `O=C(Nc1ccc2c(c1)CCC2)c1cc2ccccc2o1`?
tim10-1 inh: inactive; PfHsp90 yeast 2: inactive; SKKanGAS inh: inactive; TIM10 inh: 56; tim23-1 inh: inactive; EBI2 antag: inactive; TIM10 conf: inactive

How did O=C(c1cn(-c2ccccc2)nc1-c1ccc(Br)cc1)N1CCOCC1 do in these assays?
tim10-1 inh: inactive; PfHsp90 yeast 2: inactive; SKKanGAS inh: inactive; TIM10 inh: 50; tim23-1 inh: inactive; EBI2 antag: inactive; TIM10 conf: inactive

Results for COc1ccc(OCCN2CCC(C(=O)NC(c3ccc(Cl)cc3)c3cnccn3)CC2)cc1 (configuration not stated) ?
EBI2 antag: inactive

How did COC(=O)c1ccccc1NC(=S)N1CCN(c2ccc(OC)cc2)CC1 do in these assays?
tim10-1 inh: inactive; PfHsp90 yeast 2: inactive; SKKanGAS inh: inactive; TIM10 inh: inactive; tim23-1 inh: inactive; EBI2 antag: inactive

Results for CC(C)CC(=O)NC(=S)Nc1cccc(NC(=O)c2ccccc2Cl)c1 ?
tim10-1 inh: inactive; PfHsp90 yeast 2: inactive; SKKanGAS inh: inactive; TIM10 inh: 45; tim23-1 inh: inactive; EBI2 antag: inactive; TIM10 conf: 34

Results for CCC1C(c2ccccc2)N(C)C(c2ccccc2)CC1(O)c1ccccc1 (configuration not stated) ?
tim10-1 inh: inactive; PfHsp90 yeast 2: inactive; SKKanGAS inh: inactive; TIM10 inh: 44.0; tim23-1 inh: inactive; EBI2 antag: inactive; TIM10 conf: 34.2

What do the screens show for `CCCn1cnc2cc(NC(=O)c3cccs3)ccc21`?
tim10-1 inh: inactive; PfHsp90 yeast 2: inactive; SKKanGAS inh: inactive; TIM10 inh: 61; tim23-1 inh: inactive; EBI2 antag: inactive; TIM10 conf: 42

Results for CC1(C)CC(=O)N(c2ccc(Cl)cc2Cl)C(=O)C1 ?
tim10-1 inh: inactive; PfHsp90 yeast 2: inactive; SKKanGAS inh: inactive; TIM10 inh: inactive; tim23-1 inh: inactive; EBI2 antag: inactive

Results for CCC(C)(C)C1CCC(=NNC(=S)Nc2cccnc2)CC1 (configuration not stated) ?
tim10-1 inh: inactive; PfHsp90 yeast 2: inactive; SKKanGAS inh: inactive; TIM10 inh: 41; tim23-1 inh: inactive; EBI2 antag: inactive; TIM10 conf: 45

Results for C[C@H]1CC[C@H]2C(=O)N3[C@H](c4cccc(N5CCCC5=O)c4)[C@@H](C)CC[C@H]3C(=O)N2[C@@H]1c1cccc(N2CCCC2=O)c1 ?
tim10-1 inh: inactive; SKKanGAS inh: inactive; TIM10 inh: inactive; tim23-1 inh: inactive

Results for Cc1ccc(O)c(NC(=O)c2ccc3c(c2)C(=O)N(CC(C)C)C3=O)c1 ?
tim10-1 inh: inactive; PfHsp90 yeast 2: inactive; SKKanGAS inh: inactive; TIM10 inh: inactive; tim23-1 inh: inactive; EBI2 antag: inactive

Results for O=C(NC(=S)Nc1ccc(S(=O)(=O)NC2CCCCC2)cc1)c1cccs1 ?
tim10-1 inh: inactive; PfHsp90 yeast 2: inactive; SKKanGAS inh: inactive; TIM10 inh: 41; tim23-1 inh: inactive; EBI2 antag: inactive; TIM10 conf: 38

Results for COC(=O)C1=C(C)N(c2ccc(C)c(C)c2)/C(=C/c2ccco2)C1=O ?
tim10-1 inh: inactive; PfHsp90 yeast 2: inactive; SKKanGAS inh: inactive; TIM10 inh: 48; tim23-1 inh: inactive; EBI2 antag: inactive; TIM10 conf: 47

Results for C/C(=N\O)C(C)(C)Nc1ccccc1F ?
tim10-1 inh: inactive; PfHsp90 yeast 2: inactive; SKKanGAS inh: inactive; TIM10 inh: inactive; tim23-1 inh: inactive; EBI2 antag: inactive

Results for COc1ccccc1NC(=S)N(Cc1ccc(C)cc1)Cc1cccnc1 ?
tim10-1 inh: inactive; PfHsp90 yeast 2: inactive; SKKanGAS inh: inactive; TIM10 inh: 47; tim23-1 inh: inactive; EBI2 antag: inactive; TIM10 conf: inactive

How did CC(NC(=O)CCn1ccc2cc(S(=O)(=O)N3CCCC3)ccc21)c1ccccc1 (configuration not stated) do in these assays?
tim10-1 inh: inactive; PfHsp90 yeast 2: inactive; SKKanGAS inh: inactive; TIM10 inh: inactive; tim23-1 inh: inactive; EBI2 antag: inactive

How did O=C(Nc1ccc2c(c1)nc1n2CCOC1)c1ccco1 do in these assays?
tim10-1 inh: inactive; PfHsp90 yeast 2: inactive; SKKanGAS inh: inactive; TIM10 inh: 47; tim23-1 inh: inactive; EBI2 antag: inactive; TIM10 conf: inactive

How did Cn1c(CSCc2ccc(F)cc2)nnc1SCC(=O)Nc1cccc(C(=O)O)c1 do in these assays?
tim10-1 inh: inactive; PfHsp90 yeast 2: inactive; SKKanGAS inh: inactive; TIM10 inh: inactive; tim23-1 inh: inactive; EBI2 antag: inactive

What do the screens show for `CSc1ncccc1C(=O)Nc1cccc(S(=O)(=O)N(C)c2ccccc2)c1`?
tim10-1 inh: inactive; PfHsp90 yeast 2: inactive; TIM10 inh: inactive; tim23-1 inh: inactive; EBI2 antag: inactive

How did Cc1ccc(-c2[nH]nc3c2C(c2ccoc2)C(C#N)=C(N)O3)cc1C (configuration not stated) do in these assays?
tim10-1 inh: inactive; PfHsp90 yeast 2: inactive; SKKanGAS inh: inactive; TIM10 inh: 41; tim23-1 inh: inactive; EBI2 antag: inactive; TIM10 conf: inactive

How did COCCN1C=C2C(=O)C(C)(OC(=O)CCC(=O)OC)C(=O)C(Br)=C2C=C1c1ccc(OC)cc1 (configuration not stated) do in these assays?
tim10-1 inh: inactive; PfHsp90 yeast 2: inactive; SKKanGAS inh: inactive; TIM10 inh: inactive; tim23-1 inh: inactive; EBI2 antag: inactive

How did COC(=O)c1cc(NC(=O)c2cccc(F)c2)cc(C(=O)OC)c1 do in these assays?
tim10-1 inh: inactive; PfHsp90 yeast 2: inactive; SKKanGAS inh: inactive; TIM10 inh: 47.9; tim23-1 inh: inactive; EBI2 antag: inactive; TIM10 conf: 31.1

What do the screens show for `O=c1[nH]c(O)c(/C=C2\C=Nc3ccccc32)[nH]1`?
PfHsp90 yeast 2: inactive; SKKanGAS inh: inactive; EBI2 antag: inactive

Results for CCOC(=O)N1CCN(C(=O)C[C@@H]2C[C@@]3(C(=O)OC)CCCCC=C3N(CCc3ccc(OC)c(OC)c3)C2=O)CC1 ?
EBI2 antag: inactive

What do the screens show for `CSc1ncccc1C(=O)Nc1cc(Cl)ccc1N1CCOCC1`?
tim10-1 inh: inactive; PfHsp90 yeast 2: inactive; TIM10 inh: inactive; tim23-1 inh: inactive; EBI2 antag: inactive

Source: PubChem BioAssay
